ALDH1A1 block = blocks purified human ALDH1A1 activity; Purified ALDH1A1, NADH fluorescence, propionaldehyde substrate; P00352; 220,000 tested, 7.3% active; Potency, µM (series often up to 75.3 µM), without a hit: at the top dose activity, negative = inhibition, most hits filed as inhibitors;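 note: potency is the fitted concentration of half-maximal effect; plate controls were no enzyme wells and a reference inhibitor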
Target sequence (P00352 whole entry, looked up): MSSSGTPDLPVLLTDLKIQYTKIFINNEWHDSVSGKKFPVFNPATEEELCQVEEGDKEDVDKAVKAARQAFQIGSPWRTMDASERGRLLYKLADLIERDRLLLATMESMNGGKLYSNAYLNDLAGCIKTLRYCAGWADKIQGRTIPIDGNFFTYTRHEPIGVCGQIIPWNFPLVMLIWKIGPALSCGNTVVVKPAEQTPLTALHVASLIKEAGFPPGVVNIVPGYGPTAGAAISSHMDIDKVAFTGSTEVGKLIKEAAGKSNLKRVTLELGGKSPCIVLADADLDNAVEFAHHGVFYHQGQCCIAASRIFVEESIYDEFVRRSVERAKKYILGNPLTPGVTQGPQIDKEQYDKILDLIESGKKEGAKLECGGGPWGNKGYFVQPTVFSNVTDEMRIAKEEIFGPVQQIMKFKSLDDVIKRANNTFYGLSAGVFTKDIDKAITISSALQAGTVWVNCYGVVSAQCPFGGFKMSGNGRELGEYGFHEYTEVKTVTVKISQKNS
HPGD inh = blocks human HPGD enzyme activity. P15428. 150,000 tested, 4.3% active. purified HPGD, NADH fluorescence kinetic, PGE2 substrate. Potency, µM, for inactives: at the highest dose activity change, negative = inhibition, actives largely listed as inhibitors; note: potency is the fitted concentration of half-maximal effect
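20 nM HPGD preincubated 15 min at room temperature with compound in 50 mM Tris-HCl pH 8, 0.01% Tween 20. Started with 1 mM NAD+ and 30 uM prostaglandin E2; NADH fluorescence (360/450 nm) read 5 times over 30-s intervals, last minus first.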
PNC inhibitor = inhibitors of perinucleolar compartment assembly; PC3M PTB-GFP, PNC prevalence imaging, 16 h; stronger effect = lower value; activity change (PNC), negative = inhibition, % at 10 µM; 140,000 tested, 3.1% active; AID 2417;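 active = readout at or below -70, meaning at least 70% loss of cells showing the perinucleolar compartment, a nuclear body marking cancer cells; inconclusive = readout between -30 and a set limit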;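 note: plate controls were DMSO wells for no effect and camptothecin positive control wells for full effect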
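PC3M cells stably expressing PTB-GFP, 750–1000 cells/well, treated 16 h at 37 °C with compound (23 nl of library stock), in duplicate. After paraformaldehyde fixation and Hoechst stain, imaged at 20x; PNC prevalence scored by image analysis.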
An asterisk follows results filed as active; ? = inconclusive; / = no result given; [ ] = dose if it differs, or a comment. In the library only some 11% were active in any assay of this set; here they are far more common. Unless noted, calls come from the whole dose curve; as a rule, active = well fitted inhibition curve with a large enough effect (not every such curve was filed as active); inconclusive = small, poorly fitted or top-dose-only effect, or another doubt; inactive = no such curve, though single readings can be large or run the other way. Unless noted, % is set by controls: 0 for no effect and ±100 for the full control effect.

SMILES | ALDH1A1 block | HPGD inh | PNC inhibitor
Cc1ccc(NC(=S)NC(=O)c2ccccc2)cc1NC(=S)NC(=O)c1ccccc1 | 3.5µM* | / | /
CCc1cccc(C)c1NC(=O)CNCc1ccccc1 | ? | / | -27
CCOc1ccccc1NC1c2ccccc2C(=O)N1Cc1ccco1 (configuration not stated) | -9% | -2% | ?
O=c1cc(-c2ccccc2O)oc2cc(O)ccc12 | 4% | ? | /
Oc1ccc(CCc2n[nH]c(=S)n2-c2ccc(F)cc2)cc1 | -12% | / | /
CCOC(=O)c1c(NC(=O)COC(=O)c2ccccn2)sc2c1CCC2 | ? | -11% | -11
CCS(=O)(=O)N1CCN(C(=O)c2ccco2)CC1 | 0% | -4% | ?
O=C1CCCCC(=O)N(c2ccccc2)c2ccccc21 | 6% | -10% | 6
COc1ccc(/C=C/C(=O)OCC(=O)Nc2ccc(OC)c(S(=O)(=O)N3CCCCC3)c2)cc1 | -6% | -22% | 4
C=CCN1C(=O)C(Cc2ccc(OC)cc2)S/C1=N/N=C/c1ccco1 (configuration not stated) | 7.1µM* | -25% | -24
CCCCOc1c(Br)cc(/C=N/O)cc1OCC | ? | -8% | 9
O=C(Cn1cnc(Cl)c1Cl)c1ccc(F)cc1 | -9% | / | /
Cc1nc(NCCc2ccccc2F)c(C#N)c(C)c1[N+](=O)[O-] | 14µM* | -10% | ?
CC(C)c1ccc(N2C(=O)CC(Sc3ncn[nH]3)C2=O)cc1 (configuration not stated) | 0.13µM* | 16µM* | -9
COc1ccc(N=C2SC(C(=O)N3CCN(c4ccc([N+](=O)[O-])cc4)CC3)CC(=O)N2C)cc1 (configuration not stated) | 10µM* | / | /
O=C(c1cc(-c2ccco2)on1)N1CCc2ccccc2C1 | 7.9µM* | 11µM* | -27
COC(=O)/C=C/C1c2ccccc2C(OC)C1C (configuration not stated) | 9%[13.5 µM] | / | /
O=C(CSc1nnnn1Cc1ccccc1)Nc1ccc2c(c1)OCO2 | -47% | -22% | 34
Cc1ccc(S(=O)(=O)/N=C2/NC(=O)/C(=C/c3ccc(Br)o3)S2)cc1 | -11% | 14µM* | ?
CCNc1ncnc2c1cnn2C | 4% | / | /
O=C1NN(c2ccc(F)c(Cl)c2)C(=O)/C1=C\c1cccc(OC(=O)c2cccs2)c1 | ? | 10µM* | 4
CN(C)c1ccc(-c2nc(N3CCNCC3)c3ccccc3n2)cc1 | -15% | -18% | /
CC(=O)c1cc(F)c(N2CCN(C(=O)Cc3ccccc3)CC2)cc1C | 8.9µM* | 22µM* | 7
CCOC(=O)C1C(=O)C=C(c2cccc(NS(C)(=O)=O)c2)CC1c1ccco1 (configuration not stated) | 20µM* | -22% | -27
CCN(CC(=O)Nc1ccc2c(c1)OC(F)(F)O2)Cc1nc2ccccc2c(=O)[nH]1 | ? | -3% | ?
SMILES | ALDH1A1 block | HPGD inh | PNC inhibitor
CCCCNS(=O)(=O)c1ccc2nc(SCC(=O)Nc3sccc3C#N)[nH]c2c1 | ? | ? | 6
CN1CCCC1CCNS(=O)(=O)c1ccc(Br)cc1 (configuration not stated) | 3% | -2% | -109*
CO[C@H]1COC(=O)C/C=C\[C@H](C)[C@H](OC)COC(=O)[C@@H](C)NC(=O)C/C=C\[C@@H]1C | -2%[13.5 µM] | / | /
Cc1cc(SCC(=O)c2ccccc2)n2nc(C)nc2n1 | 20µM* | -18% | -11
CCOC(=O)C1(CC2CCCCO2)CCN(S(=O)(=O)c2ccc(C)s2)CC1 (configuration not stated) | 20µM* | / | /
COc1ccc(S(=O)(=O)Nc2cccc(F)c2C)cc1C(=O)N1CCOCC1 | 13% | / | /
Cc1cccc(-c2c3c(=O)n(C)c(=O)n(C)c3cn2CC2CCCO2)c1 (configuration not stated) | 20µM* | -21% | 19
O=c1[nH]c2ccc(NC(=S)Nc3ccc(Cl)cc3)cc2[nH]1 | 7% | -6% | 30
O=C(Nc1ccccc1)OC1CCC2CC1CCC2OC(=O)Nc1ccccc1 (configuration not stated) | -2% | -13% | ?
CC1(C)S[C@H]2C(NC(=O)[C@@H](N)c3ccc(O)cc3)C(=O)N2[C@@H]1C(=O)O (some centres not stated) | 4% | -8% | /
Cc1onc(-c2ccccc2)c1C(=O)N1CCCSC1=Nc1ccccc1 | 11µM* | -20% | 26
CCCCCCCC/C=C\CCCCCCCC(=O)NC(C)C(=O)O (configuration not stated) | 0% | -1% | /
N#Cc1c(-c2cccs2)cc(C2CC2)nc1SCC(N)=O | ? | ? | 23
C=CCC1C=CCC(CC=C)N1C(=O)c1ccccc1[N+](=O)[O-] (configuration not stated) | -16% | -11% | 38
Cc1ccc(C)c(N(CC(=O)N/N=C/c2ccc(-c3ccc([N+](=O)[O-])cc3)o2)S(=O)(=O)c2ccccc2)c1 | ? | -20% | ?
O=C(NCc1ccc2c(c1)OCO2)c1ccco1 | 3% | / | /
O=C1c2cccc3cccc(c23)C(=O)N1CCCN1CCN(c2ccc(F)cc2)CC1 | -10% | / | /
O=C(CCC(=O)Nc1ccccc1)NNC(=O)c1ccco1 | 12% | -3% | ?
Nc1ncnc(Nc2ccc(F)cc2)n1 | -10% | -8% | -91*
O=C(O)[C@H]1[C@H](C(=O)O)[C@H](C(=O)O)C[C@@H]1C(=O)O | 1%[13.5 µM] | -10% | /
O=C(Nc1cccnc1)c1ccc(-c2ccccc2)cc1 | 11% | / | /
CC1(C)CC(=O)N(Cc2ccccc2)C(=O)C1 | -1% | 0% | 14
COc1ccc(C)cc1NC(=O)Cn1cnc2sc(C)c(S(=O)(=O)N3CCOCC3)c2c1=O | 6% | -9% | -100*
O=C(O)CC[C@]1(C(=O)O)CCC(=O)c2ccccc21 | 0%[13.5 µM] | 1% | /
CC1CCCC(NC(=O)CCCn2c(=S)[nH]c3ccccc3c2=O)C1C (configuration not stated) | -1% | / | /
SMILES | ALDH1A1 block | HPGD inh | PNC inhibitor
CCN(CC)S(=O)(=O)c1ccc(-c2nnc(SC)o2)cc1 | ? | -15% | -26
O=C(CN1C(=O)CCC1=O)Nc1ccc(Cc2ccc(NC(=O)CN3C(=O)CCC3=O)cc2)cc1 | 5% | / | /
COc1ccc(OC)c(C2CC(=O)NC(SC)=C2C#N)c1 (configuration not stated) | -6% | -16% | 17
CC1CCc2c(sc(NC(=O)Cn3nc(C(F)(F)F)c4c3CCCCC4)c2C#N)C1 (configuration not stated) | 25µM* | 35µM* | 32
COc1cc(/C=C(\NC(=O)c2ccccc2)C(=O)NCC(=O)O)c([N+](=O)[O-])cc1OC | 1% | -20% | 12
CC1CCCN(CC(O)COC(c2ccccc2)c2ccccc2)C1 (configuration not stated) | 6% | / | /
O=C(O)C(=O)/C=C(\O)c1ccc(Br)cc1 | -7%[13.5 µM] | -7% | /
CCC(C)(C(=O)NC1CCCCC1)N(C(=O)c1ccccn1)c1ccccc1 (configuration not stated) | -11% | -12% | 30
COc1ccc(Nc2c3c(c(C#N)c4nc5ccccc5n24)CCC3)cc1 | ? | 1.3µM* | 8
CCc1ccc(NC(=S)N(Cc2cccc(Br)c2)CC2CCC(C(=O)O)CC2)cc1 (configuration not stated) | -2% | / | /
Cc1oc(C)c2c(=O)ccc3c(c12)OC(N)=C(C#N)C3c1ccccc1Cl (configuration not stated) | 25µM* | -10% | -22
